Screening results deposited in PubChem by National Center for Advancing Translational Sciences (NCATS).
Tau ThT inhib: inhibitors of human tau fibril formation, thioflavin T binding; P10636; recombinant tau K18 P301L, heparin-induced fibrillization, ThT fluorescence; Potency, µM (series often up to 57.4 µM), inactives show at the highest dose activity, negative = inhibition, actives largely listed as inhibitors; 270,000 tested, 2.1% active; AID 1460; also: potency is read from the fitted curve at half-maximal effect; nearly all actives have a fitted effect of over 55% in size
Target sequence (P10636 561-689 P618L limits assumed): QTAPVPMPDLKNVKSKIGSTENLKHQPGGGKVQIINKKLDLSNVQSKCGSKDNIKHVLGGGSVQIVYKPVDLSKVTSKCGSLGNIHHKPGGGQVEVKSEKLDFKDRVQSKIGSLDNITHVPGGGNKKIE
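Heparin-induced (20 uM) aggregation of recombinant human K18 P301L tau, 15 uM unlabeled with 0.24 uM labeled, pH 7 acetate buffer, 6 hr at 37 C with compound. Fibrils quantified by 30 uM ThT fluorescence after 1 hr ambient incubation.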
Tau fibril FP: tau fibrillization inhibition (FP). K18 P301L tau heparin fibrillization, Alexa594 FP, 6 h. P10636. 280,000 tested, 0.39% active. Potency, µM (titrated, usually from 57.7 µM), for the others: top-dose activity, negative = inhibition, actives largely listed as inhibitors; also: potency is read from the fitted curve at half-maximal effect; nearly all actives have a fitted effect of over 55% in size
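K18 P301L tau (15 uM unlabeled/0.24 uM Alexa 594-labeled, final) + compound + heparin 20 uM final; 100 mM NaOAc pH 7; 6 hr 37 C; ThT 30 uM final added, 1 hr RT; FP ex 555/em 632 nm.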
PNC inhibitor: blocks assembly of the perinucleolar compartment | PC3M PTB-GFP, PNC prevalence imaging, 16 h; stronger effect = lower value | activity change (PNC), negative = inhibition, % at 10 µM | 140,000 tested, 3.1% active | AID 2417;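 active = readout at or below -70, meaning at least 70% loss of cells showing the perinucleolar compartment, a nuclear body marking cancer cells; inconclusive = readout between -30 and a set limit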;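 also: plate controls were DMSO wells for no effect and camptothecin positive control wells for full effect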
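Read-out is percentage of cells bearing a perinucleolar compartment, from automated 20x imaging of fixed, Hoechst-stained PC3M PTB-GFP cells. Cells were seeded 4 h, then exposed 16 h to compound (23 nl of library stock) in duplicate plates.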
TR SRC2 fluor cs: counter-screen for TRb-SRC2 inhibitors: fluorescence interference; TRb/SRC2 Texas Red total fluorescence interference; Potency, µM (series often up to 106 µM), for inactives: at the top dose fluorescence change, negative = quenching; 280,000 tested, 0.29% active; AID 1479; active = well fitted curve in either direction with a large enough effect; inconclusive = small, poorly fitted or top-dose-only effect; also: potency is read from the fitted curve at half-maximal effect
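Human TRβ ligand-binding domain (0.6 uM) and Texas Red SRC2 peptide (20 nM) in Tris buffer with 1 uM T3 and 5% DMSO were incubated with pinned compound for 5 hr at ambient temperature. Total fluorescence was computed as S + 2P (555/632 nm).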
TRb-SRC2 inh: inhibitors of human thyroid hormone receptor beta-SRC2 interaction. P10828. TRbeta-SRC2 peptide binding, fluorescence polarization; receptor liganded with 1 µM T3. Potency, µM (titrated, usually from 106 µM), inactives show at the top dose activity change, negative = inhibition, actives largely listed as inhibitors. 280,000 tested, 0.065% active. AID 1469;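 also: potency is read from the fitted curve at half-maximal effect; plate controls were bound peptide for no effect and peptide without receptor for full effect; nearly all actives have a fitted effect of over 50% in size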
Target sequence (P10828 whole entry, looked up): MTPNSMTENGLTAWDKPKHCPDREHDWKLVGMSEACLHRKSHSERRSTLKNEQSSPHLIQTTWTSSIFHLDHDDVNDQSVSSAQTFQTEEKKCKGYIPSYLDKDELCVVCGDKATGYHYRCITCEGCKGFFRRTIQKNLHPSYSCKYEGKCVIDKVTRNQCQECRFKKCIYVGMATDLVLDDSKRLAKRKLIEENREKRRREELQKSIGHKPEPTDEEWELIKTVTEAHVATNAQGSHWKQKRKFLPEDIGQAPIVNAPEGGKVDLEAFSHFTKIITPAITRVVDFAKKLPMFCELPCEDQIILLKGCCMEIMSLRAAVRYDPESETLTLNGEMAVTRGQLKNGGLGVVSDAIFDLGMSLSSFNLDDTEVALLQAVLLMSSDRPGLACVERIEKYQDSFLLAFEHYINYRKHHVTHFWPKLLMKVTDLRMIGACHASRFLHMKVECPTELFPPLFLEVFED
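Assay buffer: 20 mM Tris-HCl, 100 mM NaCl, 10% glycerol, 1 mM EDTA, 0.01% NP-40, 1 mM DTT, 1 uM T3, 5% DMSO; TRb LBD 0.6 uM, Texas Red SRC2 20 nM; FP after 5 hr.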
Tau fluor counter: counter-screen for tau fibril formation inhibitors | tau K18 P301L (four-repeat tau fragment) Alexa594 fluorescence, heparin fibrillization | Potency, µM (series often up to 57.7 µM), for the others: top-dose activity change, negative = decrease | 280,000 tested, 0.93% active | AID 1463; also: potency is read from the fitted curve at half-maximal effect; nearly all actives have a fitted effect of over 55% in size
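Human K18 P301L tau (15 uM unlabeled plus 0.24 uM Alexa 594-labeled, final) in 100 mM sodium acetate pH 7 was mixed with compound and 20 uM heparin and incubated 6 hr at 37 C.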
Starred values were filed as active, the others as inactive; [ ] = another dose, or the depositor's remark. This is a sample that favours compounds with a hit; in the whole collection about 4.6% have one here. Unless noted, calls follow the shape of the dose curve; as a rule, active = well fitted curve in the direction sought with a large enough effect; inconclusive = small, poorly fitted or top-dose-only effect, or another doubt; inactive = no such curve, though single readings can be large; an effect the other way counts as inactive or inconclusive. Unless noted, % is scaled to controls: 0 for no effect and ±100 for the full control effect.

For O=C1NCCCN1Cc1ccc(F)cc1Cl the results were Tau ThT inhib -6%, Tau fibril FP 7%, PNC inhibitor 22, TR SRC2 fluor cs -2%, TRb-SRC2 inh -1% and Tau fluor counter -4%.
`COc1ccc(NC(=O)CSc2nc(-c3ccc(OC)cc3)[nH]c2-c2ccc(OC)cc2)cc1` gave Tau ThT inhib -11%, Tau fibril FP 7%, TR SRC2 fluor cs -1%, TRb-SRC2 inh -3% and Tau fluor counter 8.9µM*[quencher].
`CC(NC(=O)Nc1ccc(Cl)cc1)C(c1cccs1)N1CCOCC1` (stereo not given) gave Tau ThT inhib -17%, Tau fibril FP -5%, PNC inhibitor -19, TR SRC2 fluor cs 0%, TRb-SRC2 inh -3% and Tau fluor counter -11%.
Screening CC1=NNC(=O)/C1=C\c1cn(-c2ccccc2)nc1-c1cccs1 returned Tau ThT inhib inconclusive, Tau fibril FP 9%, PNC inhibitor -6, TR SRC2 fluor cs 0%, TRb-SRC2 inh 6% and Tau fluor counter -10%.
For N#CCCn1nc(-c2ccccc2)cc1Nc1ccccc1NC(=O)C(F)(F)F the results were Tau ThT inhib -4%, Tau fibril FP 1%, PNC inhibitor 22, TR SRC2 fluor cs 0%, TRb-SRC2 inh -9% and Tau fluor counter -23%.
CCc1ccccc1NC(=O)CSc1nc2c(oc3ccccc32)c(=O)n1C was read as Tau ThT inhib -3%, Tau fibril FP -10%, TR SRC2 fluor cs -4%, TRb-SRC2 inh -5% and Tau fluor counter 2%.
Screening O=c1oc(-c2ccc([N+](=O)[O-])cc2)nc2ccccc12 returned Tau ThT inhib inconclusive, Tau fibril FP 4%, TR SRC2 fluor cs -6%, TRb-SRC2 inh 4% and Tau fluor counter -21%.
`COc1ccc(CNC(=O)C2COc3ccccc3O2)cc1` (stereo not given) gave Tau ThT inhib -3%, Tau fibril FP 10%, PNC inhibitor -100*, TR SRC2 fluor cs 1%, TRb-SRC2 inh 0% and Tau fluor counter -4%.
Screening Cc1cc(C(=O)N/N=C/c2cc(Cl)cc([N+](=O)[O-])c2O)c2ccccc2n1 returned Tau ThT inhib 7.1µM*, Tau fibril FP 14%, PNC inhibitor inconclusive, TR SRC2 fluor cs 2%, TRb-SRC2 inh 9% and Tau fluor counter inconclusive.
`COc1ccc(N=Cc2sc(O)c3ccccc23)cc1` gave Tau ThT inhib inconclusive, Tau fibril FP inconclusive, PNC inhibitor inconclusive, TR SRC2 fluor cs -23%, TRb-SRC2 inh -1% and Tau fluor counter 7.1µM*[quencher].
Screening COc1ccc(C(=O)c2ccc(N3CCOCC3)c([N+](=O)[O-])c2)cc1 returned Tau ThT inhib inconclusive, Tau fibril FP -4%[2.34 µM], TR SRC2 fluor cs -3%, TRb-SRC2 inh 5% and Tau fluor counter -11%.
`CCc1nnc(NC(=O)c2ccc3ccccc3n2)s1` gave Tau ThT inhib inconclusive, Tau fibril FP 8%, TR SRC2 fluor cs -2%, TRb-SRC2 inh 7% and Tau fluor counter 4%.
Screening CCOc1cc2c3c(c1)C(C)=CC(C)(C)N3C(=O)C2=O returned Tau ThT inhib inconclusive, Tau fibril FP -5%, TR SRC2 fluor cs -5%, TRb-SRC2 inh -3% and Tau fluor counter -21%.
`CC1=NN(C(=O)c2ccc(Cn3nc(C)c(Br)c3C)cc2)C(O)(C(F)(F)F)C1` (stereo not given) gave Tau ThT inhib -8%, Tau fibril FP 6%, PNC inhibitor 21, TR SRC2 fluor cs -2%, TRb-SRC2 inh 2% and Tau fluor counter -12%.
For COC(=O)c1ccc(C(NC(=O)OCc2ccccc2)/C(F)=C/[C@@H](C)C(=O)NCc2ccc(OC)c(OC)c2)cc1 (stereo not given in full) the results were Tau ThT inhib inconclusive, Tau fibril FP 6%, PNC inhibitor -119*, TR SRC2 fluor cs -2%, TRb-SRC2 inh 2% and Tau fluor counter -13%.
For O=S(=O)(Nc1cc(Sc2cccc3cccnc23)c(O)c2ccccc12)c1ccccc1 the results were Tau ThT inhib 16µM*, Tau fibril FP inconclusive, PNC inhibitor -103*, TR SRC2 fluor cs -2%, TRb-SRC2 inh 2% and Tau fluor counter 16µM*[quencher].
Screening Cc1c(NC(=O)/C(C#N)=C/c2ccc(-c3ccccc3Cl)o2)c(=O)n(-c2ccccc2)n1C returned Tau ThT inhib inconclusive, Tau fibril FP 8%, PNC inhibitor -1, TR SRC2 fluor cs -4%, TRb-SRC2 inh 4% and Tau fluor counter -10%.
Screening CC1CCCCN1S(=O)(=O)c1ccc(S(=O)(=O)N(Cc2ccccc2)Cc2ccco2)cc1 (stereo not given) returned Tau ThT inhib -4%, Tau fibril FP 1%, PNC inhibitor -100*, TR SRC2 fluor cs -1%, TRb-SRC2 inh -1% and Tau fluor counter -16%.
Screening CCOc1ccc(C(=O)Nc2ccc(S(=O)(=O)N(Cc3ccccc3)c3ccccc3)cc2)cc1 returned Tau ThT inhib 8%, Tau fibril FP inconclusive, TR SRC2 fluor cs -4%, TRb-SRC2 inh 2% and Tau fluor counter inconclusive.
Screening Cc1c(Cl)c(=O)oc2cc(OCC(=O)NCc3cccs3)ccc12 returned Tau ThT inhib -16%, Tau fibril FP -3%, PNC inhibitor -108*, TR SRC2 fluor cs -4%, TRb-SRC2 inh 10% and Tau fluor counter -12%.
COc1ccc(Cc2nnc(NS(=O)(=O)c3ccccc3)s2)cc1 was read as Tau ThT inhib -8%, Tau fibril FP 2%, TR SRC2 fluor cs -1%, TRb-SRC2 inh -12% and Tau fluor counter -4%.
For C[C@H](NC(=O)c1[nH]cnc1C(=O)Nc1ccc(Cl)cc1)C(=O)OC(C)(C)C the results were Tau ThT inhib 10%, Tau fibril FP 25µM*, TR SRC2 fluor cs 1%, TRb-SRC2 inh -2% and Tau fluor counter inconclusive.
`Cc1cccc(NC2=C(C#N)C(=O)NC3(CCCC3)S2)c1` gave Tau ThT inhib inconclusive, Tau fibril FP inconclusive, TR SRC2 fluor cs 2%, TRb-SRC2 inh 0% and Tau fluor counter 0%.
For COc1ccc(-c2noc(CSc3nnc(Cc4ccccc4)n3-c3ccccc3)n2)cc1OC the results were Tau ThT inhib inconclusive, Tau fibril FP 4%, TR SRC2 fluor cs 0.28µM*[quencher], TRb-SRC2 inh -23%[53 µM] and Tau fluor counter -29%.
Cc1ccccc1C(=O)NC1CCN(Cc2nnnn2Cc2ccc(F)cc2)CC1 was read as Tau ThT inhib 7%, Tau fibril FP -7%, PNC inhibitor inconclusive, TR SRC2 fluor cs 1%, TRb-SRC2 inh -12% and Tau fluor counter 2%.
For O=S(=O)(NCC1CCCO1)c1ccc(S(=O)(=O)N2CCc3ccccc3C2)cc1 (stereo not given) the results were Tau ThT inhib -16%, Tau fibril FP 2%, PNC inhibitor -107*, TR SRC2 fluor cs -3%, TRb-SRC2 inh 3% and Tau fluor counter -4%.
Screening COc1ccccc1CNS(=O)(=O)c1ccc2[nH]c3c(c2c1)CCCCC3 returned Tau ThT inhib -9%, Tau fibril FP inconclusive, TR SRC2 fluor cs inconclusive, TRb-SRC2 inh -5% and Tau fluor counter 16µM*[quencher].
Screening CCN(CC)C(=O)CSc1nc2ccc(NC(=O)CSc3nnc(N)s3)cc2s1 returned Tau ThT inhib -17%, Tau fibril FP 1%, PNC inhibitor -100*, TR SRC2 fluor cs -5%, TRb-SRC2 inh -3% and Tau fluor counter -13%.
